The test system of one experiment is HACAT. The experiment is described as follows: qHTS assay to identify novel small-molecules to repurpose for Merkel cell carcinoma treatment (AID 1296009). Also: nearly all actives have a fitted effect of over 60% in size. Also: potency is read from the fitted curve at half-maximal effect. The conditions noted are these: MCC and control cell lines, CellTiter-Glo viability, 72 h; at 44.8 µM (top of the series) unless noted. In a few lines:
(§1)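 Cell viability measured by CellTiter-Glo following 72 hr compound treatment at 37 degree celsius, with NPC and MIPE libraries tested in 8- and 11-point concentration series.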

In the next experiment the test system is MCC-13. The description is as above. The following applies: MCC and control cell lines, CellTiter-Glo viability, 72 h; series mostly up to 46 µM. A digest of the protocol: as §1
The next experiment deals with MCC-26. The experiment is described as above. The following applies: MCC and control cell lines, CellTiter-Glo viability, 72 h; series mostly up to 46 µM. In a few lines: as §1
A further experiment has as its system MKL-1. The experiment is described as above. The conditions noted are these: MCC and control cell lines, CellTiter-Glo viability, 72 h; series mostly up to 46 µM. In a few lines: as §1
Another experiment has as its system MKL-2. The experiment is described as above. The conditions noted are these: MCC and control cell lines, CellTiter-Glo viability, 72 h; series mostly up to 46 µM. A digest of the protocol: as §1
In another experiment the test system is NIH3T3. Described as above. The following applies: MCC and control cell lines, CellTiter-Glo viability, 72 h; at 44.8 µM (top of the series) unless noted. In a few lines: as §1
The next experiment concerns UISO. Described as above. The conditions noted are these: MCC and control cell lines, CellTiter-Glo viability, 72 h; series mostly up to 46 µM. In a few lines: as §1
In the next experiment the test system is WaGa. The experiment is described as above. The conditions noted are these: MCC and control cell lines, CellTiter-Glo viability, 72 h; series mostly up to 46 µM. In a few lines:
as §1

Another experiment concerns C33A. The experiment is described as follows: Primary qHTS to identify gynecologic anti-cancer compounds using libraries of approved drugs and bioactive compounds (AID 1345084). Also: nearly all actives have a fitted effect of over 55% in size. The conditions noted are these: Gynecologic cancer cell panel viability, ATPlite luminescence, 48 h; series mostly up to 57.5 µM. A digest of the protocol: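 In this quantitative HTS, cell killing is estimated from loss of ATP-dependent luciferase light. Cells see five compound concentrations over a 48 h exposure.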

A further experiment relates to HEK293T. Put plainly: qHTS assay to identify novel small-molecules to repurpose for Merkel cell carcinoma treatment (AID 1296009). Also: nearly all actives have a fitted effect of over 60% in size. Also: potency is read from the fitted curve at half-maximal effect. The following applies: MCC and control cell lines, CellTiter-Glo viability, 72 h; at 44.8 µM (top of the series). In a few lines:
as §1

Inconclusive results are not listed. The source made the active and inactive calls. Calls follow the shape of the dose curve; as a rule, active = well fitted curve in the direction sought with a large enough effect; inconclusive = small, poorly fitted or top-dose-only effect, or another doubt; inactive = no such curve, though single readings can be large; an effect the other way counts as inactive or inconclusive.

In the case of `CC(C)(O)C(Cl)(Cl)Cl`, the outcome in the experiment with HACAT and in the experiment on NIH3T3 was inactive. Further, the Potency entry in the experiment with MCC-13, in the experiment with MCC-26, in the experiment with MKL-1, in the experiment on MKL-2, with UISO and with WaGa was “inactive” each time. Moreover, the Potency entry in the experiment with C33A is “inactive”.

Take `CCCCC1C(=O)NC(=O)N(C2CCCCC2)C1=O` (configuration not stated): in the experiment with HACAT, the outcome was inactive. Moreover, the Potency result in the experiment on MCC-13, in the experiment on MCC-26, in the experiment with MKL-1, in the experiment on MKL-2, in the experiment with UISO and with WaGa was “inactive” throughout. In addition, in the experiment on C33A, the Potency entry was “inactive”.

In the case of `CN1C2CCC(C)(C)C1CC(OC(=O)C(O)(c1cccs1)c1cccs1)C2` (configuration not stated), the molecule was called inactive in the experiment with HACAT. In addition, the Potency entry with MCC-13, with MCC-26, with MKL-1, in the experiment with MKL-2, in the experiment with UISO and in the experiment on WaGa was “inactive” throughout. In addition, in the experiment on C33A, the Potency entry was “inactive”.

`CCc1ccc(C2CCNCC2)cc1`: the molecule was called inactive with HACAT. Moreover, the Potency entry in the experiment with MCC-13, in the experiment on MCC-26, with MKL-1, in the experiment with MKL-2, with UISO and with WaGa was “inactive” each time. For the same molecule, the Potency entry in the experiment with C33A was “inactive”.

As for `CCN(Cc1ccc(Cl)nc1)/C(=C/[N+](=O)[O-])NC`, the molecule was classed as inactive with HACAT and in the experiment on HEK293T. Moreover, the Potency result in the experiment with MCC-13, in the experiment on MCC-26, in the experiment with MKL-1, in the experiment with MKL-2, in the experiment on UISO and in the experiment with WaGa was “inactive” in each case. Further, the Potency entry in the experiment with C33A is “inactive”.

As for `COP(=O)(OC)C(O)C(Cl)(Cl)Cl` (configuration not stated), the molecule was classed as inactive in the experiment on HACAT, in the experiment with HEK293T and with NIH3T3. In addition, the Potency result in the experiment with MCC-13, in the experiment on MCC-26, with MKL-1, with MKL-2, in the experiment with UISO and in the experiment on WaGa was “inactive” throughout. The Potency entry in the experiment on C33A was “inactive”.

Take `CCOC(=O)C(c1c(O)c2ccccc2oc1=O)c1c(O)c2ccccc2oc1=O`: the result with HACAT, with HEK293T and with NIH3T3 was inactive. In addition, the Potency entry in the experiment on MCC-13, with MCC-26, with MKL-1, in the experiment with MKL-2, in the experiment on UISO and in the experiment with WaGa was “inactive” throughout. Moreover, in the experiment on C33A, the Potency result is “inactive”.

On to `C=CCN1CC[C@]23CCCC[C@H]2[C@H]1Cc1ccc(O)cc13`, for which the call in the experiment on HACAT was inactive. Besides, the Potency entry with MCC-13, in the experiment on MCC-26, in the experiment on MKL-1, with MKL-2, in the experiment with UISO and in the experiment on WaGa was “inactive” each time. Further, the Potency entry in the experiment with C33A was “inactive”.

Consider `C#C[C@]1(O)C=C[C@H]2[C@@H]3CCC4=CC(=O)CC[C@@H]4[C@H]3CC[C@@]21CC`, for which, in the experiment with HACAT, the call was inactive. In addition, the Potency result in the experiment with MCC-13, in the experiment with MCC-26, in the experiment on MKL-1, in the experiment on MKL-2, with UISO and in the experiment on WaGa was “inactive” each time. In addition, the Potency entry with C33A is “inactive”.

For `ClCCCN1CCN(c2cccc(Cl)c2)CC1`, the call in the experiment on HACAT, with HEK293T and in the experiment on NIH3T3 was inactive. Further, the Potency entry in the experiment with MCC-13, in the experiment on MCC-26, in the experiment on MKL-1, with MKL-2, with UISO and in the experiment with C33A was “inactive” throughout.

Consider `COc1cc(CC#N)cc(OC)c1OC`, for which, in the experiment with HACAT, the result was inactive. Further, the Potency result in the experiment on MCC-13, in the experiment on MCC-26, in the experiment with MKL-1, in the experiment on MKL-2, with UISO and in the experiment with WaGa was “inactive” throughout. Further, the Potency entry with C33A is “inactive”.

As to `C[C@]12CC[C@H]3[C@@H](CC=C4C[C@@H](O)CC[C@@]43C)[C@@H]1CC[C@@H]2O`, in the experiment with HACAT, the molecule was classed as inactive. The Potency entry in the experiment on MCC-13, in the experiment with MCC-26, in the experiment with MKL-1, in the experiment on MKL-2, with UISO and in the experiment with WaGa was “inactive” throughout. For the same molecule, the Potency entry with C33A is “inactive”.

Consider `OC(O)C(Cl)(Cl)Cl`, for which the result in the experiment with HACAT and with NIH3T3 was inactive. Also, the Potency entry in the experiment with MCC-13, in the experiment on MCC-26, in the experiment on MKL-1, in the experiment with MKL-2, with UISO and in the experiment on WaGa was “inactive” in each case. Besides, the Potency result in the experiment with C33A was “inactive”.

On to `C[C@H]1C(=O)O[C@@H]2CCN3CC=C(COC(=O)[C@](C)(O)[C@]1(C)O)[C@H]23`, for which the result with HACAT was inactive. The Potency entry in the experiment on MCC-13, in the experiment with MCC-26, with MKL-1, with MKL-2, in the experiment with UISO and in the experiment with WaGa was “inactive” in each case. The Potency result in the experiment with C33A is “inactive”.

For `CN(C)C(=O)Oc1cc(OC(=O)N(C)C)cc(C(O)CNC(C)(C)C)c1` (configuration not stated), the result with HACAT was inactive. The Potency entry in the experiment with MCC-13, with MCC-26, in the experiment on MKL-1, in the experiment with MKL-2, in the experiment with UISO and in the experiment with WaGa was “inactive” in each case. Further, the Potency entry in the experiment on C33A is “inactive”.

As for `C#C[C@]1(O)CC[C@H]2[C@@H]3CCC4=CC(=O)CCC4=C3C=C[C@@]21CC`, in the experiment with HACAT, the molecule was classed as inactive. The Potency result in the experiment with MCC-13, in the experiment on MCC-26, in the experiment on MKL-1 and in the experiment on C33A was “inactive” each time.

Take `C[C@]12CC[C@H]3[C@@H](CCC4=CC(=O)CC[C@@H]43)[C@@H]1CC[C@@H]2O`: the molecule was classed as inactive with HACAT. For the same molecule, the Potency entry in the experiment on MCC-13, in the experiment on MCC-26, in the experiment with MKL-1, in the experiment with MKL-2, in the experiment on UISO and with WaGa was “inactive” throughout. Further, in the experiment with C33A, the Potency result is “inactive”.

For `CCCC(C)C1(CC)C(=O)N=C(S)NC1=O` (configuration not stated), in the experiment on HEK293T, the result was inactive. Moreover, the Potency entry in the experiment with MCC-13, in the experiment with MCC-26, in the experiment with MKL-1, in the experiment with MKL-2, in the experiment on UISO and with WaGa was “inactive” each time. Also, in the experiment with C33A, the Potency result is “inactive”.

Turning to `CCN1CCCC1CNC(=O)C(O)(c1ccccc1)c1ccccc1` (configuration not stated), the molecule was classed as inactive with HEK293T and in the experiment with NIH3T3. Besides, the Potency entry in the experiment on MCC-13, in the experiment on MCC-26, in the experiment on MKL-1, in the experiment on MKL-2, with UISO and in the experiment with WaGa was “inactive” throughout. The Potency result in the experiment with C33A is “inactive”.

On to `O=C(CCl)c1ccc(Cl)cc1Cl`, for which the result in the experiment with HACAT was inactive. The Potency result in the experiment with MCC-13, with MCC-26, in the experiment with UISO and in the experiment on C33A was “inactive” throughout.

Take `Cc1ccc(N=CN(C)C=Nc2ccc(C)cc2C)c(C)c1`: the molecule was classed as inactive in the experiment on HEK293T and in the experiment with NIH3T3. The Potency entry with MCC-13, in the experiment with MCC-26, in the experiment with MKL-1, in the experiment on MKL-2, in the experiment on UISO and with WaGa was “inactive” in each case. Further, in the experiment with C33A, the Potency entry was “inactive”.

Turning to `Oc1ccc([C@H]2CNCc3c2ccc(O)c3O)cc1O`, the molecule was classed as inactive in the experiment with HACAT. Further, the Potency result in the experiment on MCC-13, in the experiment with MCC-26, in the experiment on UISO and in the experiment with C33A was “inactive” in each case. The Potency in the experiment with MKL-2 was 13.3 µM (active).

Regarding `CN1CCc2cc(Cl)c(O)cc2[C@H]2c3ccccc3CC[C@@H]21`, the call in the experiment with HACAT was inactive. Besides, the Potency result in the experiment with MCC-13, in the experiment with MCC-26, with MKL-1, in the experiment on MKL-2, with UISO and in the experiment with C33A was “inactive” each time.

For `CC(C)=C[C@@H]1[C@@H](C(=O)OCc2coc(Cc3ccccc3)c2)C1(C)C`, the outcome in the experiment on HACAT was inactive. Also, the Potency result in the experiment on MCC-13, in the experiment with MCC-26, with MKL-1, in the experiment on MKL-2, in the experiment with UISO and with C33A was “inactive” each time.

Take `C[N+]1(C)[C@@H]2CC[C@H]1CC(OC(=O)C(CO)c1ccccc1)C2` (some centres not stated): the molecule was called inactive in the experiment on HEK293T. Further, the Potency entry in the experiment on MCC-13, with MCC-26, with MKL-1, in the experiment on MKL-2, in the experiment on UISO and with WaGa was “inactive” throughout. For the same molecule, the Potency entry in the experiment with C33A is “inactive”.

Turning to `CN(C)CCc1c[nH]c2ccc(O)cc12`, the outcome with HACAT and with NIH3T3 was “inactive [at 92 µM]” throughout. For the same molecule, the Potency result with MCC-13, in the experiment with MKL-1 and with C33A was “inactive” each time. Further, the Potency in the experiment with UISO is 53.4 µM (active).

Regarding `C[C@]12Cc3nonc3C[C@@H]1CC[C@@H]1[C@@H]2CC[C@@]2(C)[C@H]1CC[C@]2(C)O`, in the experiment with HACAT, the call was inactive. Moreover, the Potency result with MCC-13, in the experiment on MCC-26 and in the experiment on C33A was “inactive” in each case. In addition, the Potency in the experiment on WaGa was 18.8 µM (active).

As for `CC1COC2(c3ccccc3Cl)c3cc(Cl)ccc3NC(=O)CN12` (configuration not stated), the result in the experiment with HACAT was inactive. For the same molecule, the Potency entry in the experiment with MCC-13, with MCC-26, in the experiment on MKL-1, in the experiment on UISO and with C33A was “inactive” each time.

Source of the values: PubChem BioAssay (NCATS).
